Values joined by “and” are separate entries in the source; they are usually repeats but may differ in a detail not shown here. Equal values may be shown once. Inconclusive results are not listed. The source holds several records for some structures; these can differ, active in one and inactive in another. Active and inactive are the calls of the source. Unless noted, the call rests on the fitted dose curve; in most records, active means well fitted curve in the direction sought with a large enough effect in the repeat runs; inconclusive means weak or mixed curves; inactive means no such curve, though single readings can be large; an effect the other way counts as inactive or inconclusive.
Assays:
[1] = qHTS assay to identify small molecule agonists of the hypoxia (HIF-1) signaling pathway - cell viability counter screen (AID 1224844; calls by dose curve; further: nearly all actives have a fitted effect of over 50% in size)
Summary of the method: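 Cytotoxicity was measured in parallel with the HRE-driven beta-lactamase readout: after 17 hrs of compound exposure at 37C, HRE-bla ME-180 cells received CellTiter-Glo and luminescence was recorded 30 min later.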

[2] = qHTS assay to identify small molecule agonists of H2AX (AID 1224845; active means well fitted activation curve with a large enough effect in the signal ratio in the repeat runs, not every such curve was filed as active; the % refers to the signal ratio)
Summary of the method: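 Phospho-H2AX Ser139 measured by HTRF (ex 320 nm; em 665 and 620 nm) after 24 hr antibody incubation. Compounds, 15 concentrations, 0.76% DMSO, were applied to CHO-K1 cells for 3hr at 37C before lysis.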

[3] = qHTS assay to identify small molecule agonists of the hypoxia (HIF-1) signaling pathway (AID 1224846; active means well fitted activation curve with a large enough effect in the signal ratio in the repeat runs, not every such curve was filed as active; the % refers to the signal ratio)
Summary of the method: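 Compounds from the Tox21 10K library, dissolved in DMSO, are tested for induction of a hypoxia response element–controlled beta-lactamase reporter in ME-180 cells. Exposure lasts 17 hrs at 37C after a 5 hr settling period, followed by CCF4-AM FRET substrate.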

[4] = qHTS assay to identify small molecule agonists of H2AX - cell viability counter screen (AID 1224847; calls by dose curve; further: top concentration of the series differs between compounds; nearly all actives have a fitted effect of over 30% in size)
Summary of the method: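 We seed wild-type CHO-K1 cells overnight, treat them for 3 hr at 37C with compounds in 15-concentration series, and quantify remaining viability by CellTiter-Glo luminescence.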

[5] = qHTS assay to identify small molecule antagonists of the estrogen related receptor (ERR) signaling pathway from Tox21 library (AID 1224848); further: nearly all actives have a fitted effect of over 50% in size
Summary of the method: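 ERR cell line, 2,000 cells/well. 6 h settle, then compound (DMSO) added; 18 h at 37 C; ONE-Glo luminescence after 30 min RT.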

[6] = qHTS assay to identify small molecule agonists of the estrogen related receptor (ERR) signaling pathway from Tox21 library (AID 1224849; calls by dose curve; further: nearly all actives have a fitted effect of over 15% in size)
Summary of the method: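 Cells carrying the ERR reporter were plated and allowed to settle for 6 h, exposed to library compounds for 18 h at 37 C, then lysed with ONE-Glo and luminescence measured.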

[7] = qHTS RealTime-Glo MT Cell Viability Assay in HepG2 cells - 24 hour (AID 1224867); further: nearly all actives have a fitted effect of over 50% in size
Summary of the method: (§1)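 HepG2 suspension premixed with RealTime-Glo reagents is plated at 600 cells per well and left 5 h at 37 C/5% CO2. Compounds in DMSO then go in, and bioluminescence reflecting viable cell number is recorded over 40 h.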

[8] = qHTS RealTime-Glo MT Cell Viability Assay in HEK293 cells - 32 hour (AID 1224868); further: nearly all actives have a fitted effect of over 50% in size; further: potency means the concentration at half of the fitted maximal effect
Summary of the method: (§2)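 Reads taken at 0, 8, 16, 24, 32 and 40 h from the same wells. HEK293 cells (600/well) carried RealTime-Glo reagents from seeding, with compound added after a 5 h settle at 37 C.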

[9] = A CellTox Green Cytotoxicity Assay to monitor cytotoxicity in HEK293 cells - 0 hour (AID 1224869); further: nearly all actives have a fitted effect of over 50% in size
Summary of the method: (§3)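 Cells (HEK293, 600/well) and dye reagent are dispensed together. After 5 h at 37 C, 23 nL compound is pinned in. Plates stay at 37 C for 40 h with fluorescence read at 0h, 8h, 16h, 24h, 32h and 40h.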

[10] = qHTS RealTime-Glo MT Cell Viability Assay in HepG2 cells - 40 hour (AID 1224870); further: nearly all actives have a fitted effect of over 50% in size
Summary of the method: (§4)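 Real-time viability: cells seeded at 600 per well together with NanoLuc and cell-permeant prosubstrate, compounds added after 5 h incubation. Luminescence tracked at 0, 8, 16, 24, 32 and 40 h of exposure.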

[11] = A CellTox Green Cytotoxicity Assay to monitor cytotoxicity in HEK293 cells - 40 hour (AID 1224871); further: nearly all actives have a fitted effect of over 45% in size
Summary of the method: as §3

[12] = qHTS RealTime-Glo MT Cell Viability Assay in HEK293 cells - 16 hour (AID 1224872)
Summary of the method: as §2

[13] = qHTS RealTime-Glo MT Cell Viability Assay in HepG2 cells - 8 hour (AID 1224873); further: nearly all actives have a fitted effect of over 55% in size
Summary of the method: as §4

[14] = qHTS RealTime-Glo MT Cell Viability Assay in HEK293 cells - 40 hour (AID 1224874); conditions: RealTime-Glo luminescence; max response: stronger effect = lower value; further: nearly all actives have a fitted effect of over 50% in size; further: potency means the concentration at half of the fitted maximal effect
Summary of the method: (§5)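 Real-time viability in HEK293: signal arises when living cells convert a prosubstrate for NanoLuc in the medium, so luminescence tracks viable cell number. Compound (23 nL, DMSO) added 5 h post-seeding; kinetic reads at 0–40 h, 37 C.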

[15] = A CellTox Green Cytotoxicity Assay to monitor cytotoxicity in HEK293 cells - 24 hour (AID 1224875); further: series mostly up to about 77 µM; nearly all actives have a fitted effect of over 45% in size
Summary of the method: as §3

[16] = qHTS RealTime-Glo MT Cell Viability Assay in HepG2 cells - 32 hour (AID 1224877); further: nearly all actives have a fitted effect of over 55% in size
Summary of the method: as §1

[17] = A CellTox Green Cytotoxicity Assay to monitor cytotoxicity in HepG2 cells - 24 hour (AID 1224878); further: nearly all actives have a fitted effect of over 45% in size; further: potency means the concentration at half of the fitted maximal effect
Summary of the method: (§6)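 Cells and non-lytic dye reagent are dispensed together (600 HepG2 cells/well) and incubated 5 h before DMSO compound transfer. Kinetic fluorescence is then recorded in the same wells during 40 h at 37 C.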

[18] = A CellTox Green Cytotoxicity Assay to monitor cytotoxicity in HepG2 cells - 40 hour (AID 1224879); further: nearly all actives have a fitted effect of over 40% in size; further: potency means the concentration at half of the fitted maximal effect
Summary of the method: as §6

[19] = qHTS RealTime-Glo MT Cell Viability Assay in HEK293 cells - 0 hour (AID 1224880); further: top concentration of the series differs between compounds; nearly all actives have a fitted effect of over 45% in size
Summary of the method: as §5

[20] = A CellTox Green Cytotoxicity Assay to monitor cytotoxicity in HepG2 cells - 16 hour (AID 1224876); further: nearly all actives have a fitted effect of over 45% in size
Summary of the method: as §6
On the % scale 0 is the no-effect control and ±100 the full control effect.

CC(C)CC(=O)CC(C)CC(C)C (stereo not given)
active: Potency [14] 15.5 µM
inactive: outcome [1] | outcome [2] | outcome [3] | outcome [4] | outcome [5] | outcome [6] | Potency [7] | outcome [9] | outcome [10] | Potency [11] | Potency [12] | Potency [13] | max response [14] 0.688% | Potency [15] | outcome [16] | Potency [17] | Potency [18] | outcome [19]
inactive and 17.4 µM (active): Potency [8]

CCO[Si](CCCN)(OCC)OCC
inactive: outcome [1] | outcome [2] | outcome [3] | outcome [4] | outcome [5] | outcome [6] | Potency [7] | Potency [8] | outcome [9] | Potency [11] | Potency [12] | Potency [13] | max response [14] -7.12% and 0.455% | Potency [15] | outcome [20] | outcome [16] | Potency [17] | Potency [18] | outcome [19]

O=C1C(c2[nH]c3ccccc3c2O)=Nc2ccccc21
inactive: outcome [1] | outcome [2] | outcome [3] | outcome [4] | outcome [5] | outcome [6] | Potency [7] | Potency [8] | outcome [9] | Potency [11] | Potency [12] | Potency [13] | max response [14] 4.84% | Potency [15] | outcome [20] | outcome [16] | Potency [17] | Potency [18] | outcome [19]

CC(=O)OCc1ccco1
inactive: outcome [1] | outcome [2] | outcome [3] | outcome [4] | outcome [5] | outcome [6] | Potency [7] | Potency [8] | outcome [9] | Potency [11] | Potency [12] | max response [14] 3.13% and 20% | Potency [15] | outcome [20] | outcome [16] | Potency [17] | Potency [18] | outcome [19]

CCCOC(=O)c1ccccc1
inactive: outcome [1] | outcome [2] | outcome [3] | outcome [4] | outcome [5] | outcome [6] | Potency [8] | outcome [9] | outcome [10] | Potency [11] | Potency [12] | Potency [13] | max response [14] 4.73% and -2.32% | Potency [15] | outcome [16] | Potency [17] | Potency [18] | outcome [19]

COc1ccc(OC)cc1
inactive: outcome [1] | outcome [2] | outcome [3] | outcome [4] | outcome [5] | outcome [6] | Potency [8] | outcome [9] | outcome [10] | Potency [11] | Potency [12] | Potency [13] | Potency [15] | outcome [20] | outcome [16] | Potency [17] | Potency [18] | outcome [19]

CC(CCO)CC(C)(C)C (stereo not given)
inactive: outcome [1] | outcome [2] | outcome [3] | outcome [4] | Potency [7] | Potency [8] | outcome [9] | outcome [10] | Potency [11] | Potency [12] | Potency [13] | max response [14] -6.13% and 0.884% | Potency [15] | outcome [20] | outcome [16] | Potency [17] | Potency [18] | outcome [19]

Nc1ccc(Cl)c(N)c1
inactive: outcome [1] | outcome [2] | outcome [3] | outcome [4] | Potency [7] | Potency [8] | outcome [9] | outcome [10] | Potency [11] | Potency [12] | Potency [13] | max response [14] -8.1% and -8.99% | Potency [15] | outcome [20] | outcome [16] | Potency [17] | Potency [18] | outcome [19]

CCCCCCC=O
inactive: outcome [1] | outcome [2] | outcome [3] | outcome [4] | Potency [7] | Potency [8] | outcome [9] | outcome [10] | Potency [11] | Potency [12] | max response [14] 0.391% and 24.5% | Potency [15] | outcome [20] | outcome [16] | Potency [17] | Potency [18] | outcome [19]

Clc1ccccn1
inactive: outcome [1] | outcome [2] | outcome [3] | outcome [4] | Potency [8] | outcome [9] | outcome [10] | Potency [11] | Potency [12] | Potency [13] | max response [14] 5.77% and 7.16% | Potency [15] | outcome [20] | outcome [16] | Potency [17] | Potency [18] | outcome [19]

O=C(OCC1CCC2OC2C1)C1CCC2OC2C1 (stereo not given)
inactive: outcome [1] | outcome [2] | outcome [3] | outcome [4] | Potency [7] | Potency [8] | outcome [9] | Potency [11] | Potency [12] | max response [14] 2.18% and 1.6% | Potency [15] | outcome [20] | outcome [16] | Potency [17] | Potency [18] | outcome [19]

CCCCC(C=O)CC (stereo not given)
inactive and 14.6 µM (active): Potency [17] | Potency [18]
inactive: outcome [1] | outcome [2] | outcome [3] | outcome [4] | Potency [7] | Potency [8] | outcome [9] | outcome [10] | Potency [11] | Potency [12] | Potency [13] | Potency [15] | outcome [16] | outcome [19]

CC(O)CC(C)(C)O (stereo not given)
inactive: outcome [1] | outcome [2] | outcome [3] | outcome [4] | Potency [7] | Potency [8] | outcome [9] | outcome [10] | Potency [11] | Potency [12] | Potency [15] | outcome [16] | Potency [17] | Potency [18] | outcome [19]

CSc1ccc(Cl)cc1
inactive: outcome [1] | outcome [2] | outcome [3] | outcome [4] | Potency [7] | Potency [8] | outcome [9] | outcome [10] | Potency [11] | Potency [12] | max response [14] -0.983% and -3.28% | Potency [15] | outcome [16] | Potency [17] | Potency [18] | outcome [19]

CNC(=S)N(C)C
inactive: outcome [1] | outcome [2] | outcome [3] | outcome [4] | Potency [7] | outcome [9] | Potency [11] | Potency [12] | Potency [13] | Potency [15] | outcome [16] | Potency [17] | Potency [18] | outcome [19]
inactive and 11.6 µM (active): Potency [8]
